In PubChem BioAssay (NCATS):
Records with an inconclusive call do not appear. Active and inactive are the calls of the source. Calls follow the shape of the dose curve; as a rule, active = well fitted curve in the direction sought with a large enough effect; inconclusive = small, poorly fitted or top-dose-only effect, or another doubt; inactive = no such curve, though single readings can be large; an effect the other way counts as inactive or inconclusive.

Tests used:
[1] = qHTS of pediatric cancer cell lines to identify multiple opportunities for drug repurposing: Confirmatory screen for LAN-5 cells (AID 1347113); details: LAN-5 neuroblastoma cell viability; series mostly up to 45.9 µM; also: nearly all actives have a fitted effect of over 65% in size; also: potency is read from the fitted curve at half-maximal effect
How it was run: (§1)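 Viability after 48 h compound treatment at 37C, 500-1,000 cells/well, read as ATP luminescence with CellTiter-Glo. Primary screens used 11-point (MIPE, 0.78 nM-46 µM) or 8-point (NPC, 0.59 nM-46 µM) final concentrations; follow-up screens used 11-point dilutions.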

[2] = qHTS of pediatric cancer cell lines to identify multiple opportunities for drug repurposing: Confirmatory screen for DAOY cells (AID 1347114); details: DAOY medulloblastoma cells viability, cytotoxicity qHTS; series mostly up to 45.9 µM; also: nearly all actives have a fitted effect of over 65% in size; also: potency is read from the fitted curve at half-maximal effect
How it was run: (§2)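 Viability measured as metabolically active cells via CellTiter-Glo luminescence following 48 hours of compound exposure, 11-point dilutions in confirmatory testing. 500-1,000 cells/well plated 5 hours before dosing; controls were DMSO and 2.3 µM bortezomib.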

[3] = qHTS of pediatric cancer cell lines to identify multiple opportunities for drug repurposing: Confirmatory screen for NB-EBc1 cells (AID 1347115); details: NB-EBc1 neuroblastoma cells, viability (cytotoxicity); series mostly up to 45.9 µM;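 also: cells exposed to compound for 48 h before the viability read; nearly all actives have a fitted effect of over 45% in size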; also: potency is read from the fitted curve at half-maximal effect
How it was run: as §1

[4] = qHTS of pediatric cancer cell lines to identify multiple opportunities for drug repurposing: Confirmatory screen for SJ-GBM2 cells (AID 1347116); details: SJ-GBM2 glioblastoma cells, viability; series mostly up to 45.9 µM; also: nearly all actives have a fitted effect of over 60% in size; also: potency is read from the fitted curve at half-maximal effect
How it was run: as §2

[5] = qHTS of pediatric cancer cell lines to identify multiple opportunities for drug repurposing: Confirmatory screen for BT-37 cells (AID 1347117); details: BT-37 pediatric cancer cells, viability; series mostly up to 45.9 µM; also: nearly all actives have a fitted effect of over 55% in size; also: potency is read from the fitted curve at half-maximal effect
How it was run: as §1

[6] = qHTS of pediatric cancer cell lines to identify multiple opportunities for drug repurposing: Confirmatory screen for TC32 cells (AID 1347118); details: TC32 Ewing sarcoma cells viability qHTS; series mostly up to 45.9 µM;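 also: potency is read from the fitted curve at half-maximal effect; cells exposed to compound for 48 h before the read; nearly all actives have a fitted effect of over 65% in size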
How it was run: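 Luminescent CellTiter-Glo read-out of metabolically active TC32 cells after 48 h compound exposure. Primary: MIPE 11-point, 0.78 nM–46 µM; NPC 8-point, 0.59 nM–46 µM. Confirmatory: 11-point dilutions.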

[7] = qHTS of pediatric cancer cell lines to identify multiple opportunities for drug repurposing: Confirmatory screen for U-2 OS cells (AID 1347122); details: U-2 OS osteosarcoma cell viability; series mostly up to 45.9 µM; also: nearly all actives have a fitted effect of over 65% in size; also: potency is read from the fitted curve at half-maximal effect
How it was run: as §1

[8] = qHTS of pediatric cancer cell lines to identify multiple opportunities for drug repurposing: Confirmatory screen for Rh41 cells (AID 1347123); details: Rh41 rhabdomyosarcoma cells, viability/cytotoxicity qHTS; series mostly up to 45.9 µM; also: nearly all actives have a fitted effect of over 60% in size; also: potency is read from the fitted curve at half-maximal effect
How it was run: as §1

[9] = qHTS of pediatric cancer cell lines to identify multiple opportunities for drug repurposing: Confirmatory screen for RD cells (AID 1347124); details: RD rhabdomyosarcoma cell viability; series mostly up to 45.9 µM; also: potency is read from the fitted curve at half-maximal effect
How it was run: as §1

[10] = qHTS of pediatric cancer cell lines to identify multiple opportunities for drug repurposing: Confirmatory screen for Rh30 cells (AID 1347126); details: Rh30 rhabdomyosarcoma cell viability; series mostly up to 45.9 µM; also: nearly all actives have a fitted effect of over 55% in size; also: potency is read from the fitted curve at half-maximal effect
How it was run: as §1

[11] = qHTS of pediatric cancer cell lines to identify multiple opportunities for drug repurposing: Confirmatory screen for Saos-2 cells (AID 1347127); details: Saos-2 osteosarcoma cell viability; series mostly up to 45.9 µM; also: potency is read from the fitted curve at half-maximal effect; nearly all actives have a fitted effect of over 60% in size
How it was run: as §1

[12] = qHTS of pediatric cancer cell lines to identify multiple opportunities for drug repurposing: Confirmatory screen for OHS-50 cells (AID 1347128); details: OHS-50 osteosarcoma cells viability; series mostly up to 45.9 µM;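 also: potency is read from the fitted curve at half-maximal effect; compound exposure lasted 48 h at 37 degrees C; nearly all actives have a fitted effect of over 55% in size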
How it was run: as §1

[13] = qHTS of pediatric cancer cell lines to identify multiple opportunities for drug repurposing: Confirmatory screen for SK-N-SH cells (AID 1347129); details: SK-N-SH neuroblastoma cell viability; series mostly up to 46.1 µM;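 also: cells exposed to compound for 48 h before viability read; nearly all actives have a fitted effect of over 60% in size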; also: potency is read from the fitted curve at half-maximal effect
How it was run: as §1

[14] = target: N-terminal Xaa-Pro-Lys N-methyltransferase 1 (Homo sapiens) (UniProt Q9BV86); experiment: qHTS Assay for Inhibitors of N-terminal methyltransferase 1 (NTMT1): LOPAC validation of the NTMT1 SAHH-coupled ThioGlo3 Assay (AID 1347143); details: recombinant NTMT1, SAHH-coupled ThioGlo3 fluorescence; series mostly up to 114 µM;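 also: SAH from peptide methylation measured as thiol fluorescence via SAHH coupling and ThioGlo3; nearly all actives have a fitted effect of over 70% in size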; also: potency is read from the fitted curve at half-maximal effect
How it was run: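 Recombinant human NTMT1 (125nM) was pre-incubated 1 min at room temperature with compounds over a concentration range, then a mix of 100uM SAM, 10uM SAHH and 15uM ThioGlo3 (concentrations in added reagent) was added. ThioGlo3 fluorescence (ex 340/em 450nm) after 30 min was normalized to the initial reading.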

[15] = qHTS of pediatric cancer cell lines to identify multiple opportunities for drug repurposing: Confirmatory screen for control Hh wild type fibroblast cells (AID 1347121); details: viability qHTS; series mostly up to 45.9 µM; also: nearly all actives have a fitted effect of over 70% in size; also: potency is read from the fitted curve at half-maximal effect
How it was run: as §1

[16] = test system: Zika virus NS2B-NS3 protease; experiment: Primary screen GU AMC qHTS for Zika virus inhibitors (AID 1347154); details: Zika NS2B-NS3 unlinked protease, AMC fluorogenic substrate; series mostly up to 54.1 µM; also: nearly all actives have a fitted effect of over 70% in size
How it was run: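 Unlinked Zika NS2B hydrophilic domain–NS3 protease complex at 25 nM in 10 mM Tris-HCl pH 8.0, 0.01% Tween 20, with an AMC peptide substrate. Fluorescence change (340/450 nm) over 15 min at room temperature, normalized to controls, fitted to 4-parameter Hill.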

[17] = test system: Zika virus NS2B-NS3 protease (unlinked); experiment: Optimization of GU AMC qHTS for Zika virus inhibitors: Unlinked NS2B-NS3 protease assay (AID 1347151); details: recombinant ZIKV NS2B-NS3 protease, fluorogenic AMC substrate; series mostly up to 52.5 µM; also: nearly all actives have a fitted effect of over 80% in size
How it was run: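 Fluorescence read-out (340 nm ex / 450 nm em) of AMC peptide cleavage, taken immediately and after 15 min at room temperature (~20% conversion). Enzyme was the unlinked NS2B–NS3 complex at 25 nM in Tris pH 8.0 buffer.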

Measured: Potency

Sequence of N-terminal Xaa-Pro-Lys N-methyltransferase 1 (Homo sapiens) (Q9BV86 whole entry, looked up): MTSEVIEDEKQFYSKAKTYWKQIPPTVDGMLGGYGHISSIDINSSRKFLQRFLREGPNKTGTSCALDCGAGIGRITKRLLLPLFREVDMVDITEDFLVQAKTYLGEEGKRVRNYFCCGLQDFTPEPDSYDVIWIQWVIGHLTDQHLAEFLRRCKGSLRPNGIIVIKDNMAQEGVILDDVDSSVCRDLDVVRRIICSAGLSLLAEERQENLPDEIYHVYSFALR

CC[C@@]1(O)C(=O)OCc2c1cc1n(c2=O)Cc2cc3ccccc3nc2-1
active: [1] 58.5 nM | [2] 4650 nM | [3] 65.7 nM | [4] 104 nM | [5] 36.9 nM | [6] 18.5 nM | [7] 1040 nM | [8] 369 nM | [9] 465 nM | [10] 737 nM | [11] 104 nM | [12] 147 nM | [13] 2090 nM | [14] 3550 nM

CC(=O)[O][Hg][c]1ccccc1
active: [1] 3290 nM | [3] 5850 nM | [4] 1170 nM | [5] 2330 nM | [6] 827 nM | [15] 13100 nM | [10] 1310 nM | [11] 1170 nM | [12] 5850 nM | [13] 2640 nM
inactive: [16]

C[C@H]1CCCC=CC2C[C@H](O)C[C@@H]2[C@H](O)C=CC(=O)O1 (stereo not given in full)
active: [1] 117 nM | [3] 117 nM | [4] 208 nM | [5] 92.8 nM | [6] 117 nM | [7] 208 nM | [8] 827 nM | [9] 329 nM | [10] 3690 nM | [12] 46.5 nM | [13] 132 nM
inactive: [16]

CC(=Cc1csc(C)n1)[C@@H]1C[C@H]2O[C@]2(C)CCC[C@H](C)[C@@H](O)[C@@H](C)C(=O)C(C)(C)[C@@H](O)CC(=O)O1
active: [2] 11.7 nM | [5] 5.2 nM | [6] 3.7 nM | [7] 26.1 nM | [8] 10.4 nM | [11] 13.1 nM | [12] 13.1 nM
inactive: [10] | [16]

CC(C)[C@]12O[C@@H]1[C@@H]1O[C@]13[C@]1(O[C@H]1C[C@@H]1C4=C(CC[C@@]13C)C(=O)OC4)[C@H]2O
inactive: [15]
active: [1] 147 nM | [2] 208 nM | [4] 65.7 nM | [5] 36.9 nM | [6] 73.7 nM | [7] 73.7 nM | [8] 26.1 nM | [9] 52.2 nM | [11] 46.5 nM | [12] 104 nM | [13] 148 nM

CC(=Cc1csc(C)n1)[C@@H]1C[C@H]2O[C@@H]2CCC[C@H](C)[C@@H](O)[C@@H](C)C(=O)C(C)(C)[C@@H](O)CC(=O)O1
active: [2] 13.1 nM | [4] 104 nM | [6] 14.7 nM | [8] 36.9 nM | [9] 46.5 nM | [11] 29.3 nM | [12] 32.9 nM
inactive: [15]

CC(C)(O)C=CC(=O)[C@](C)(O)[C@H]1[C@H](O)C[C@]2(C)[C@@H]3CC=C4[C@@H](C=C(O)C(=O)C4(C)C)[C@]3(C)C(=O)C[C@@]12C
inactive: [16]
active: [1] 58.5 nM | [2] 165 nM | [3] 3290 nM | [4] 1650 nM | [5] 827 nM | [6] 827 nM | [15] 2610 nM | [7] 208 nM | [8] 208 nM | [9] 465 nM | [10] 827 nM | [11] 147 nM | [12] 1470 nM | [13] 264 nM

O=c1[nH]c2ccc(Cl)cc2c(N[C@@H]2CN3CCC2CC3)c1-c1nc2ccccc2[nH]1
inactive: [16]
active: [1] 1470 nM | [2] 9270 nM | [3] 522 nM | [4] 1040 nM | [5] 5850 nM | [6] 465 nM | [15] 18500 nM | [7] 1310 nM | [8] 3690 nM | [9] 2330 nM | [10] 5220 nM | [11] 1310 nM | [12] 657 nM | [13] 5260 nM

O=C(N[C@H]1CN2CCC1CC2)c1ccc(Cl)cc1
inactive: [2] | [3] | [5] | [15] | [14] | [17] | [16]
active: [1] 23300 nM | [4] 585 nM | [6] 1650 nM | [9] 414 nM | [12] 10400 nM

CC=C(C)C(=O)N[C@@H](c1ccccc1)[C@@H](O)C(=O)O[C@H]1C[C@@]2(O)[C@@H](OC(=O)c3ccccc3)[C@@H]3[C@]4(OC(C)=O)CO[C@@H]4C[C@H](O)[C@@]3(C)C(=O)[C@H](OC(C)=O)C(=C1C)C2(C)C
active: [5] 52.2 nM | [11] 41.4 nM | [12] 41.4 nM
inactive: [1] | [15] | [16]

CCCCCC[C@H]1C(=O)O[C@H](C)[C@H](NC(=O)c2cccc(NC=O)c2O)C(=O)O[C@@H](C)[C@@H]1OC(=O)CC(C)C
active: [1] 5850 nM | [3] 14.7 nM | [6] 117 nM | [15] 16.5 nM | [13] 9350 nM

CCCN1CCO[C@@H]2c3cc(O)ccc3OC[C@@H]21
active: [10] 8270 nM
inactive: [1] | [2] | [3] | [4] | [15] | [7] | [8] | [9] | [13] | [16]
